In paper PMC7862700, “An all-to-all approach to the identification of sequence-specific readers for epigenetic DNA modifications on cytosine” one finds binding signal data, which are given here for seven sequences.

What all share (experiment): DAPPL (digital affinity profiling via proximity ligation, sequencing); 10 mM Tris-HCl pH 7.5, 50 mM NaCl, 1 mM DTT, 4% glycerol, room temperature, 30 min; GST-TFs on glutathione beads, 16-mer random dsDNA library, 0.1% formaldehyde crosslink after washing; high values mean tight binding
Common to all, as to details: protein: recombinant; tags: N-terminal GST; dsDNA, one strand shown

The target of experiment [1] is T1, FLI1 (Homo sapiens, UniProt Q01543 1-452).
T1 sequence: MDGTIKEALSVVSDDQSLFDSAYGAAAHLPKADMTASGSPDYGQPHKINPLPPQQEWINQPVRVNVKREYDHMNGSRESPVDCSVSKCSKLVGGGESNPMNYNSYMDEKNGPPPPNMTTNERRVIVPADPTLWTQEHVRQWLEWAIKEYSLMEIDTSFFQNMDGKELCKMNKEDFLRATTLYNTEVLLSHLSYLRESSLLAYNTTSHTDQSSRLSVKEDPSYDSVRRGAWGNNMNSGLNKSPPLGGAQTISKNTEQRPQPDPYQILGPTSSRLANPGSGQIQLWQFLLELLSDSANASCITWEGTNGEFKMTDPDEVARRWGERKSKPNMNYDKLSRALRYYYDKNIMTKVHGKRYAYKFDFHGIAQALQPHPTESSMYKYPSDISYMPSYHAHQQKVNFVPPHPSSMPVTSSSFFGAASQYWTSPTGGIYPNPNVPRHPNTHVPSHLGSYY
Put shortly:
(§1)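 Binding signal is given per hexamer as its read frequency for a factor divided by its frequency in the tag-only sample. GST-fused human transcription factors were expressed in yeast, captured on glutathione beads, barcoded with DNA and pooled with that sample, then incubated with 200 nmole of a 16-mer random double-stranded DNA library in Tris/NaCl/DTT/glycerol buffer for 30 min at room temperature. The pools were then washed, crosslinked, proximity-ligated, amplified by PCR and sequenced on an Illumina NextSeq500.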

Experiment [2] concerns the target T2, ELK1 (Homo sapiens, UniProt P19419 1-428).
T2 sequence: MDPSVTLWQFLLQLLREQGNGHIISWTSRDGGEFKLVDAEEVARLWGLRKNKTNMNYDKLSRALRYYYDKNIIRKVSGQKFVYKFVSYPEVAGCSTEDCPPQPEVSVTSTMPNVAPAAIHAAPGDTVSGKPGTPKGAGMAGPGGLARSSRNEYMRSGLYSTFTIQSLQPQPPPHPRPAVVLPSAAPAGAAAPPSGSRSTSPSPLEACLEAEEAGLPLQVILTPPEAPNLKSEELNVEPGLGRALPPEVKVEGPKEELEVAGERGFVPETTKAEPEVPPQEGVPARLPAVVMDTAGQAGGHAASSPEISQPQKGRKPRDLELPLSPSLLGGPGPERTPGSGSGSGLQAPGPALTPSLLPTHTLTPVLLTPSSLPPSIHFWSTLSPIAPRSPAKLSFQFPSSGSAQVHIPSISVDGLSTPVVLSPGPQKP
Put shortly:
as §1

The target in experiment [3] is T3, GABPA (Homo sapiens, UniProt Q06546 1-454).
T3 sequence: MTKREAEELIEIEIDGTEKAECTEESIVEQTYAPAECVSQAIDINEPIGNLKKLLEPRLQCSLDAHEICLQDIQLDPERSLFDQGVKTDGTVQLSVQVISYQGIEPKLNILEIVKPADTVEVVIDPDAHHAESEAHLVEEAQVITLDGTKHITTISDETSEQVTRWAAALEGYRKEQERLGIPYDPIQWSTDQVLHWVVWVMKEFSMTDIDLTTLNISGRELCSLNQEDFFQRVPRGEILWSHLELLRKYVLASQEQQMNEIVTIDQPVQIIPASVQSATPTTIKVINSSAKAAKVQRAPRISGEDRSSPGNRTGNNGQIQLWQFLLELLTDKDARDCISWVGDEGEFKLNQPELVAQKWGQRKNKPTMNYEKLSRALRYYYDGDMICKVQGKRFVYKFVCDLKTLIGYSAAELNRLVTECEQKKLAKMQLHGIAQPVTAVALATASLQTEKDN
Put shortly:
as §1

The target in experiment [4] is T4, ERG (Homo sapiens, UniProt P11308 1-479).
T4 sequence: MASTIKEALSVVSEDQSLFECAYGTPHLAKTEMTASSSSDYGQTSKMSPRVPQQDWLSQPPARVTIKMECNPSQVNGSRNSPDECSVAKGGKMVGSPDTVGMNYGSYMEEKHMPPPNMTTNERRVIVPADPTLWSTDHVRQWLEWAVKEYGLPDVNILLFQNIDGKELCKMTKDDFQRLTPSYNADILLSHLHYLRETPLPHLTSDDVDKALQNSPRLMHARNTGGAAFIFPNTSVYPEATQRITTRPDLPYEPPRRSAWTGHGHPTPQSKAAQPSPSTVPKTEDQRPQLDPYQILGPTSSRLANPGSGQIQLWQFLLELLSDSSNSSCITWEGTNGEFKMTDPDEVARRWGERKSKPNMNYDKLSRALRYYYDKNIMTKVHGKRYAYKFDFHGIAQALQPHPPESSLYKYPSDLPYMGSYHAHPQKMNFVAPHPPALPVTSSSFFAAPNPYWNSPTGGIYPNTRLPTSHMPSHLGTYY
The procedure, abridged:
as §1

Experiment [5] deals with ELF1 (Homo sapiens, UniProt P32519 1-619). Put shortly: as §1
ELF1, sequence (P32519 whole entry): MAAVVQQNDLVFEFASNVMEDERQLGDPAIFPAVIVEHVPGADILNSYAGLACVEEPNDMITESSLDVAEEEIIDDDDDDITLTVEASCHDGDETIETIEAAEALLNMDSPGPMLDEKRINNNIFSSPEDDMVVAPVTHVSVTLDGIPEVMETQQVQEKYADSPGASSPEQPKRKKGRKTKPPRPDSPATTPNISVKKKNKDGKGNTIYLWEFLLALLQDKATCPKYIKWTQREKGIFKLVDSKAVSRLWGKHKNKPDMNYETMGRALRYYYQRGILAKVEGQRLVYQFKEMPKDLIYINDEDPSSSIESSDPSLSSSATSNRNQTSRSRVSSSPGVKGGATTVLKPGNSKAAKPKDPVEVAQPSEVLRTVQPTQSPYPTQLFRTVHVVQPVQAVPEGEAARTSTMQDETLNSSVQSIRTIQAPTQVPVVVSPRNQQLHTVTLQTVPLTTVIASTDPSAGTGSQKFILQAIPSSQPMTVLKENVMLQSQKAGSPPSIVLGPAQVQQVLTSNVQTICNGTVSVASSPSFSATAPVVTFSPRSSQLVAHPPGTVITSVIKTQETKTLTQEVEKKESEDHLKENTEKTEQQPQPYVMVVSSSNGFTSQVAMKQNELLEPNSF
Experiment [6] deals with T5, EHF (Homo sapiens, UniProt Q9NZC4 1-300).
T5 sequence: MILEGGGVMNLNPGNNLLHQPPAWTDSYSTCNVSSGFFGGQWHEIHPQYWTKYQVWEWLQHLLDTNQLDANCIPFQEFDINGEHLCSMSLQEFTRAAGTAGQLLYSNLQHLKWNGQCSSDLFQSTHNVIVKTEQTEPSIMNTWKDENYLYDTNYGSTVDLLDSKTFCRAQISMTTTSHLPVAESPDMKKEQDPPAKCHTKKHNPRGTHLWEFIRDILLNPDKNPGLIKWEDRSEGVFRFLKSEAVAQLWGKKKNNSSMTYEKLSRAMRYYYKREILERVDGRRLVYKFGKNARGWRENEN
The procedure, abridged: as §1

The target of experiment [7] is SPI1 (Homo sapiens, UniProt P17947 1-270). The procedure, abridged:
as §1

Experiment [8] has as its target SPIB (Homo sapiens, UniProt Q01892 1-262). Put shortly: as §1
Experiment [9] deals with T6, ELK3 (Homo sapiens, UniProt P41970 1-407).
T6 sequence: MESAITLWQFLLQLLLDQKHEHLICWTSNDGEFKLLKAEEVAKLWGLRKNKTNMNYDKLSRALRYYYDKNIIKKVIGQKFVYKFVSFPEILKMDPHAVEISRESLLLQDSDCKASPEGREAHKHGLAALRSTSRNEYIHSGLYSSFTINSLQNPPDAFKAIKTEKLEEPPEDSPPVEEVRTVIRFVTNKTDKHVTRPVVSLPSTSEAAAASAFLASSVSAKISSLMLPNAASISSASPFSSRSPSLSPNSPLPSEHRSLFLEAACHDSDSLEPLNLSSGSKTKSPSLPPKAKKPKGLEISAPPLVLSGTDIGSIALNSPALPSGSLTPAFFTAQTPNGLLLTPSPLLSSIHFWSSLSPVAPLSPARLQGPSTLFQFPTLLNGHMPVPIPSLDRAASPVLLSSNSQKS
The procedure, abridged: as §1

SPIB, sequence (Q01892 whole entry): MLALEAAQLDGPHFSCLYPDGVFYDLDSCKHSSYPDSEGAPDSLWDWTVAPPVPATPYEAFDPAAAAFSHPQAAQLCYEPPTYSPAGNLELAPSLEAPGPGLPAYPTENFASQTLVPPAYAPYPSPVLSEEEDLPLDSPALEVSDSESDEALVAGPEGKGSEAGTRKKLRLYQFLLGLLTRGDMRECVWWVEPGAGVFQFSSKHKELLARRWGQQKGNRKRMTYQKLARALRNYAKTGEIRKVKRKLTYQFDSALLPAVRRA

As for TACAAT, the binding signal was 1.29 fold enrichment (6-mer frequency, TF over GST control) in experiment [1]; 1.28 fold enrichment (6-mer frequency, TF over GST control) in [2]; 1.32 fold enrichment (6-mer frequency, TF over GST control) in experiment [3]; 1.29 fold enrichment (6-mer frequency, TF over GST control) in [4]; 1.3 fold enrichment (6-mer frequency, TF over GST control) in experiment [5]; 1.38 fold enrichment (6-mer frequency, TF over GST control) in experiment [6]. The binding signal in [7] is 1.25 fold enrichment (6-mer frequency, TF over GST control); in [8] it was 1.26 fold enrichment (6-mer frequency, TF over GST control); in [9] it was 1.21 fold enrichment (6-mer frequency, TF over GST control).
TACACG: the binding signal in experiment [1] was 1.13 fold enrichment (6-mer frequency, TF over GST control); in experiment [2], 1.11 fold enrichment (6-mer frequency, TF over GST control); in experiment [3], 1.19 fold enrichment (6-mer frequency, TF over GST control); in [4], 1.1 fold enrichment (6-mer frequency, TF over GST control); in [5] it was 1.16 fold enrichment (6-mer frequency, TF over GST control); in experiment [6], 1.1 fold enrichment (6-mer frequency, TF over GST control). For the same sequence, the binding signal in experiment [7] was 1.07 fold enrichment (6-mer frequency, TF over GST control); in experiment [8] it was 1.16 fold enrichment (6-mer frequency, TF over GST control); in experiment [9], 1.19 fold enrichment (6-mer frequency, TF over GST control).
In the case of TGCCCG, the binding signal in experiment [1] is 1.16 fold enrichment (6-mer frequency, TF over GST control); in experiment [2], 1.16 fold enrichment (6-mer frequency, TF over GST control); in experiment [3] it was 1.24 fold enrichment (6-mer frequency, TF over GST control); in experiment [4], 1.19 fold enrichment (6-mer frequency, TF over GST control); in experiment [5], 1.2 fold enrichment (6-mer frequency, TF over GST control); in [6], 1.27 fold enrichment (6-mer frequency, TF over GST control). Besides, the binding signal in experiment [7] was 1.13 fold enrichment (6-mer frequency, TF over GST control); in experiment [8], 1.14 fold enrichment (6-mer frequency, TF over GST control); in experiment [9], 1.12 fold enrichment (6-mer frequency, TF over GST control).
Consider CAACAT, for which the binding signal in experiment [1] is 1.18 fold enrichment (6-mer frequency, TF over GST control); in experiment [2], 1.21 fold enrichment (6-mer frequency, TF over GST control); in experiment [3] it was 1.22 fold enrichment (6-mer frequency, TF over GST control); in [4], 1.2 fold enrichment (6-mer frequency, TF over GST control); in experiment [5], 1.2 fold enrichment (6-mer frequency, TF over GST control); in experiment [6], 1.23 fold enrichment (6-mer frequency, TF over GST control). Moreover, the binding signal in experiment [7] is 1.06 fold enrichment (6-mer frequency, TF over GST control); in [8] it was 1.14 fold enrichment (6-mer frequency, TF over GST control); in [9], 1.14 fold enrichment (6-mer frequency, TF over GST control).
Take ATCTCA: the binding signal is 1.17 fold enrichment (6-mer frequency, TF over GST control) in experiment [1]; 1.18 fold enrichment (6-mer frequency, TF over GST control) in [2]; 1.15 fold enrichment (6-mer frequency, TF over GST control) in [3]; 1.11 fold enrichment (6-mer frequency, TF over GST control) in experiment [4]; 1.2 fold enrichment (6-mer frequency, TF over GST control) in [5]; 1.25 fold enrichment (6-mer frequency, TF over GST control) in [6]. For the same sequence, the binding signal in experiment [7] is 1.12 fold enrichment (6-mer frequency, TF over GST control); in experiment [8] it was 1.19 fold enrichment (6-mer frequency, TF over GST control); in experiment [9], 1.18 fold enrichment (6-mer frequency, TF over GST control).
With CTGCGT, the binding signal in [1] was 1.12 fold enrichment (6-mer frequency, TF over GST control); in experiment [2], 1.15 fold enrichment (6-mer frequency, TF over GST control); in experiment [3], 1.16 fold enrichment (6-mer frequency, TF over GST control); in [4] it was 1.13 fold enrichment (6-mer frequency, TF over GST control); in [5], 1.17 fold enrichment (6-mer frequency, TF over GST control); in experiment [6], 1.18 fold enrichment (6-mer frequency, TF over GST control). Moreover, the binding signal was 1.16 fold enrichment (6-mer frequency, TF over GST control) in experiment [7]; 1.12 fold enrichment (6-mer frequency, TF over GST control) in experiment [8]; 1.24 fold enrichment (6-mer frequency, TF over GST control) in experiment [9].
Turning to ACACTC, the binding signal is 1.04 fold enrichment (6-mer frequency, TF over GST control) in [1]; 1.1 fold enrichment (6-mer frequency, TF over GST control) in [2]; 1.15 fold enrichment (6-mer frequency, TF over GST control) in experiment [3]; 1.08 fold enrichment (6-mer frequency, TF over GST control) in [4]; 1.12 fold enrichment (6-mer frequency, TF over GST control) in experiment [5]; 1.14 fold enrichment (6-mer frequency, TF over GST control) in [6]. Further, the binding signal in experiment [7] is 1.09 fold enrichment (6-mer frequency, TF over GST control); in experiment [8], 1.15 fold enrichment (6-mer frequency, TF over GST control); in experiment [9], 1.19 fold enrichment (6-mer frequency, TF over GST control).
